# Inconclusive results are not listed. A call without a number means that no potency is given here. Active and inactive are the calls of the source. The call rests on the fitted dose curve; in most records, active means well fitted inhibition curve with a large enough effect; inconclusive means small, poorly fitted or top-dose-only effect; inactive means no such curve, though single readings can be large or run the other way.
# Test: qHTS for Inhibitors of the Aldehyde Dehydrogenase Family (ALDH1A2, ALDH1A3, ALDH2, ALDH3A1) (AID 2061307); further: nearly all actives have a fitted effect of over 50% in size; on potency: test system not described further here
# Details: ALDH inhibition qHTS; series mostly up to 50.3 µM
# Potency means the concentration at half of the fitted maximal effect.
row,SMILES,Potency
1,COc1cccc(NC(=O)c2cc3ccccc3[nH]c2=O)c1,inactive
2,Cc1cccc(C)c1Nc1c(-c2ccccn2)nc2ccc(Cl)cn12,inactive
3,CC(Sc1nc2c(cnn2C2COC2)c(=O)n1-c1ccccc1)c1ccccc1 (stereo not given),inactive
4,C=CCn1c(Sc2ncc(C#N)cc2Cl)nnc1-c1ccccc1F,inactive
5,NCC(=O)Nc1cc(O)cc(-c2nn3c(=O)cc(N4CCNCC4)nc3s2)c1,inactive
6,NNC(=O)c1ccc2ccccc2n1,inactive
7,COCCN(C)S(=O)(=O)c1ccc(NC(=O)c2ccc(CN3CCc4ccccc4C3)cc2)cc1,inactive
8,CS(=O)(=O)c1cccc(-c2csc3ncnc(NCc4ccccn4)c23)c1,14.1 µM (active)
9,Cc1ccc2c(CC(=O)Nc3c(C(=O)c4ccc(F)cc4)oc4ccccc34)coc2c1C,inactive
10,COc1ccc(NC(=O)C2CCN(c3ccc(Sc4ccc(C)cc4)nn3)CC2)cc1,inactive
11,COc1ccc(NC(=O)c2cc(C3CC3)nc3c2c(C)nn3-c2ccccc2)cc1OC,inactive
12,Cc1sc(NC(=O)Cc2ccc3c(c2)OCO3)nc1-c1ccc2c(c1)CCN2C(=O)c1ccccc1OC(F)(F)F,3.16 µM (active)
13,O=C(O)c1ccc(-c2ccc3ncnc(NCc4cccs4)c3c2)o1,inactive
14,CCn1c(=O)cc(OCC(=O)N2CCN(c3cccc(Cl)c3)CC2)c2ccccc21,inactive
15,O=C(Nc1ccc(CCO)cc1)c1ncoc1-c1ccccc1Cl,inactive
16,Cc1csc(-c2cc(-c3c(Cc4ccc(S(N)(=O)=O)c(F)c4)c(CC4CC4)nn3-c3nc(C(=O)O)cs3)ccc2F)c1,12.7 µM (active)
17,CCOc1c(Cl)cc(CNc2ccc3[nH]c(=O)[nH]c3c2)cc1OC,inactive
18,COc1ccc(OC)c(NC(=O)c2cc3cccc(OC)c3oc2=O)c1,inactive
19,Cc1cccc2c1NC(=O)C2(O)CC(=O)c1ccco1 (stereo not given),0.565 µM (active)
20,O=C(O)c1csc(-n2[nH]c(-c3cc(F)ccc3F)cc2=O)n1,inactive

row,SMILES,Potency
1,Cc1cnc(Cl)nc1NCc1ccc(-n2ccnn2)cc1,inactive
2,Fc1ccc(CN2CCC(N(CCc3ccccc3)Cc3ccccc3)CC2)cc1,inactive
3,Cc1cc(Cl)ccc1-n1c(CCC(=O)O)ccc1-c1cccs1,12.7 µM (active)
4,Cc1ccc(-c2cc(C(=O)O)c3cccc(C)c3n2)cc1,7.12 µM (active)
5,CCOC(=O)OC(C)OC(=O)c1csc(-n2[nH]c(-c3ccc(F)c(F)c3)cc2=O)n1 (stereo not given),inactive
6,Cc1nn(CC(=O)N2CCN(c3cccc(C(F)(F)F)c3)CC2)c(=O)c2cc3sccc3n12,inactive
7,O=C(O)c1cc(-c2cccs2)nc2cc(Br)ccc12,10.1 µM (active)
8,Cc1nnc(NCc2ccc(Cl)cc2)o1,8.96 µM (active)
9,CCN1CCN(C2c3ccccc3-c3ccc(Br)cc32)CC1 (stereo not given),inactive
10,CS(=O)(=O)c1nc(-c2ccc(Br)cc2)cs1,inactive
11,CCOc1ccccc1-n1c(CN2CCN(C(=O)c3ccco3)CC2)nc2cc(OC)c(OC)cc2c1=O,inactive
12,O=C(O)c1csc(-n2[nH]c(-c3ccc(F)c(F)c3)cc2=O)n1,inactive
13,O=C(N/N=C/c1ccco1)c1cccc(F)c1,inactive
14,COc1cccc(Nc2nc(C)c(C(=O)Nc3ccccc3)s2)c1,inactive
15,COc1ccc(Cl)cc1NC(=O)c1nn(-c2ccc(C)cc2)c(=O)n(C)c1=O,inactive
16,Cc1cccc(NC(=O)CSCC(=O)Nc2ccc(F)cc2)c1,inactive
17,COc1ccc(-n2c(C)c(C(C)=O)c3cc(OC)ccc32)cc1,inactive
18,O=C(CSc1nnc(-c2ccncc2)o1)Nc1ccc2c(c1)OCCO2,inactive
19,Nc1nc2c(s1)C(c1ccccc1)CC(=O)N2 (stereo not given),11.3 µM (active)
20,COc1ccc(Cl)cc1Nc1cc(C)nc2nc(-c3ccccc3C)nn12,inactive

# From PubChem BioAssay (NCATS)
